# MCF10A rerep = induces DNA re-replication in MCF 10a normal breast cells; MCF 10A DNA re-replication, Hoechst nuclear intensity, 48 h; Potency, µM (titrated, usually from 46.1 µM), most hits filed as activators; 2.9% of 350,000 active; note: nearly all actives have a fitted effect of over 50% in size
# hERG WT inh = inhibitors of human wildtype KCNH2 potassium channel; Q12809; U2OS, BacMam KCNH2, thallium flux FluxOr; active compounds read low; activity change, % at 1.84 µM; 0.37% of 340,000 active;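 active = maximum activity change below -70%; inconclusive = maximum activity change between -70% and -50%; inactive = maximum activity change above -50%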
#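 U2OS cells transduced with wild-type KCNH2 virus are loaded with FluxOr dye for 45 min, and thallium flux is measured in kinetic reads before and after stimulation buffer. Rate constants are normalized to DMSO controls.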
# KCNH2 3.1 block = inhibitors of human KCNH2 3.1 potassium channel isoform; U2OS KCNH2 3.1, thallium flux FluxOr; active compounds read low; activity change, % (tested at about 1.8 µM); 0.95% of 340,000 active;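 active = maximum activity change below -70%; inconclusive = maximum activity change from -70% to -50%; inactive = maximum activity change above -50%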;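 note: thallium influx rate constant from kinetic fluorescence after stimulation buffer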
#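 FluxOr-based Tl+ influx in U2OS cells transduced with KCNH2 3.1 virus; rate constants normalized to DMSO controls.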
# SW480 rereplic = induces DNA re-replication in SW480 colon adenocarcinoma cells | SW480 DNA re-replication, Hoechst DNA content imaging, 48 h | Potency, µM (top dose mostly 46.1 µM), most hits filed as activators | 1.8% of 340,000 active | AID 624297; note: nearly all actives have a fitted effect of over 55% in size
#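 Hoechst fluorescence of nuclei (405 nm excitation, 500-530 nm emission) measured by plate-scanning imager after 48 hr compound exposure at 37 C; re-replication scored as increased number of nuclei with elevated intensity.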
# KB-3-1 cytotox = kills parental KB-3-1 adenocarcinoma cells; KB-3-1 viability, CellTiter-Glo ATP luminescence, 72 h; 1.4% of 400,000 active; Potency, µM (doses to about 46.1 µM), most hits filed as cytotoxic; AID 1347075; note: nearly all actives have a fitted effect of over 60% in size
#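 Screening of KB-3-1 cells (DMEM, 10% FBS, phenol-red free) ran from lowest to highest compound concentration; after 72 h at 37 °C viability was read luminescently and curves fitted.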
# KB-V1 cytotox = KB-V1 MDR subline cytotoxicity; KB-V1 MDR cells viability, CellTiter-Glo, 72 h; Potency, µM (highest dose often 46.1 µM), actives largely listed as cytotoxic; 3.4% of 400,000 active; note: nearly all actives have a fitted effect of over 60% in size
#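 qHTS viability screen in drug-selected KB-V1 MDR cells: 72 h compound treatment at 37 degrees C, ATP luminescence end point.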
# A number is an active result; i = inactive; ? = inconclusive; nt = no result given; [ ] = dose if it differs, or a comment. An excerpt weighted towards active compounds, which were near 7.6% of everything screened. Unless noted, calls come from the whole dose curve; as a rule, active = well fitted curve in the direction sought with a large enough effect; inconclusive = small, poorly fitted or top-dose-only effect, or another doubt; inactive = no such curve, though single readings can be large; an effect the other way counts as inactive or inconclusive.
SMILES,MCF10A rerep,hERG WT inh,KCNH2 3.1 block,SW480 rereplic,KB-3-1 cytotox,KB-V1 cytotox
COc1ccc(CCNC(=O)C(=O)NCC(c2ccco2)S(=O)(=O)c2ccc(F)cc2)cc1 (centres undefined),nt,nt,nt,nt,i,i
CC1CCc2noc(NC(=O)c3ccccc3[N+](=O)[O-])c2C1 (centres undefined),nt,nt,nt,nt,i,i
CC1CC(C)CN(C(=S)Nc2ccc(SC(F)F)cc2)C1 (centres undefined),?,i,i,i,i,?
O=C(NC1CCCCC1)C(c1cccnc1)N(C(=O)CCl)c1cccc(Cl)c1 (centres undefined),13µM,i,i,4.1µM,23µM,21µM
COc1cc(OC)cc(C(=O)NCC(=O)Nc2ccc(-c3ccccc3)cc2)c1,4.61µM,i,-82.2,8.2µM,?,i
Cc1cncc(C(=O)O)[n+]1[O-],i,nt,nt,i,nt,nt
NCCCn1c(C(=O)c2cc(Cl)c(N)c(Cl)c2)c2ccc(C(F)(F)F)cc2[n+]1[O-],i,i,-124.7,i,i,i
CC1CCN(C(=O)COC(=O)c2cccc(S(=O)(=O)N(C)c3ccccc3)c2)CC1,?,i,i,i,i,21µM
Cc1ccccc1OC(C)C(=O)N1CCN(c2ccccn2)CC1 (centres undefined),i,i,i,i,i,i
CC1(C)CC(N2CCOCC2)=CC(=[N+]2CCOCC2)C1,i,i,i,i,i,i
O=C(CSCc1c[nH]c(=O)[nH]c1=O)OCC(=O)c1ccc(Br)cc1,i,i,i,i,i,i
COc1ccc(CNC(=S)Nc2ccccc2)cc1,?,i,i,?,i,i
CCc1ccc(-n2c(=O)c3sc4ccccc4c3n(CC(=O)NC3CCCCC3)c2=O)cc1,nt,nt,nt,nt,i,i
NC(=O)Nc1cc(Cl)ccc1Cl,i,i,i,i,i,i
Cc1cc(CN2CCCC(C(=O)Nc3cccc(-n4cccn4)c3)C2)cc(C)c1O (centres undefined),i,i,i,i,i,i
CCOCCn1ccc2c(OCC(=O)Nc3cccc([N+](=O)[O-])c3)cccc2c1=O,nt,nt,nt,nt,i,i
CCN(CC)S(=O)(=O)c1cccc(NC(=O)C(=O)c2c(-c3ccccc3)cc3ccccn23)c1,i,i,i,i,i,3.3µM
CN1Cc2c(N3CCOCC3)nc3sc(C(=O)c4ccccc4)c(N)c3c2CC1(C)C,21µM,i,i,?,i,i
CCOc1ccc(NC(=O)c2c(NC(=O)c3ccccc3F)sc3c2CCC3)cc1,nt,nt,nt,nt,i,i
Cc1cccc(S(=O)(=O)c2cn(Cc3ccc(F)cc3)c3cc(N4CCOCC4)c(F)cc3c2=O)c1,nt,nt,nt,nt,i,i
Cc1ccc(N(Cc2ccccc2)C(=O)c2cccc(F)c2)cc1,i,i,i,i,i,i
Nc1nc(=S)[nH]c2c1C1(CCCCC1)Cc1ccccc1-2,i,i,i,i,?,23.1µM
CC(C(=O)N1CCCCC1)N(C)CC(=O)Nc1cccc(F)c1 (centres undefined),i,i,i,i,i,i
CCc1ccc(S(=O)(=O)N2c3ccc(C)cc3C3CN(C)CCC32)cc1 (centres undefined),?,i,i,i,i,21µM
COC(=O)C1=CN(c2ccc3c(c2)OCO3)C(N)=C(C#N)C1c1ccccc1 (centres undefined),nt,nt,nt,nt,7.3µM,2.9µM
SMILES,MCF10A rerep,hERG WT inh,KCNH2 3.1 block,SW480 rereplic,KB-3-1 cytotox,KB-V1 cytotox
CC1CCCC(C)N1C(=O)COC(=O)c1cc(-c2cccs2)nn1-c1ccccc1 (centres undefined),i,i,i,i,i,i
CCN1C(=O)C(=CC=CN(C)c2ccccc2)SC1=S,nt,-72.2,i,nt,?,i
CCCOc1ccc(CSCCNC(=S)Nc2ccccc2)cc1,?,i,i,i,i,?
Cc1ccc(C(=O)NCC(=O)N(C)Cc2ccc(Cl)cc2Cl)s1,i,i,i,i,i,16.4µM
NC(=O)c1ccsc1NC(=O)C1CCCN1S(=O)(=O)c1ccc(Cl)cc1 (centres undefined),i,i,i,i,i,i
COC(=O)c1cc(S(=O)(=O)NCC2CCN(Cc3ccc(C)cc3)CC2)c[nH]1,i,i,-76,?,i,?
O=c1[nH]c(=S)ccn1C1OC(CO)C(O)C1O (centres undefined),?,i,i,i,9.2µM,?
O=C(Nc1ccn(CCCNC2CCN(Cc3ccccc3)CC2)c(=O)n1)OCc1ccccc1,nt,i,?,nt,i,i
Cn1c(Cl)c(/C=N/OC(=O)c2cccc(Cl)c2)c2ccccc21,i,i,i,i,i,i
Cc1cccc(C)c1NC(=O)C(c1ccc(C#N)cc1)n1c(=O)c(-c2cc3ccccc3[nH]2)nc2ccccc21 (centres undefined),nt,nt,nt,nt,i,?
Nc1c(C(=O)Nc2ccccc2)c2nc3ccccc3nc2n1-c1ccc(O)cc1,15µM,i,i,7.3µM,i,i
O=C(Nc1ccc(Cl)c([N+](=O)[O-])c1)c1ccc(NCCCN2CCOCC2)c([N+](=O)[O-])c1,?,i,i,2.91µM,i,4.61µM
Cc1c(C(=O)N2CCOCC2)c(S(=O)(=O)Nc2ccccc2)c(C)n1C,i,i,i,i,i,i
COc1cc(OC)cc(C(=O)Nc2nc(CC(=O)NCc3ccccc3OC)cs2)c1,?,i,i,i,i,16µM
CSC1=NC(=O)/C(=C\c2cccc3ccccc23)S1,15µM,i,i,i,i,?
CCOC(=O)c1sc(NC(C)=O)nc1-c1ccccc1,i,i,i,i,i,i
O=C(Nc1cccc(-c2cnc3ccccc3n2)c1)c1cccc(NC(=O)c2ccco2)c1,15µM,i,i,i,?,?
CN(C)c1ccc(-c2ccc3c(=O)c4ccccc4n(C)c3c2)cn1,?,i,i,i[9.22 µM],i,i
CCOC(=O)Nc1ccc2c3c(cccc13)-c1ccccc1-2,?,i,i,6.51µM,?,?
COc1cccc(C2CC(=O)Nc3cc(OC)c(OC)cc32)c1 (centres undefined),i,i,i,?,i,i
COc1ccc(CCNC(=O)/C=C/c2ccc(S(=O)(=O)N3CCOCC3)cc2)cc1,i,i,i,4.11µM,i,i
COc1ccccc1C(=O)NCC(c1cccs1)N1CCc2ccccc21 (centres undefined),18µM,i,i,i,?,?
CCOc1ccc(Cn2c3ccc(OC)cc3c3nc4ccccc4nc32)cc1OC,7.3µM,i,i,?,i,i
O=C(COc1ccccc1)N/N=C/c1ccc([N+](=O)[O-])o1,i,i,i,i,15µM,i
COc1cc(C2c3cc4c(cc3OC(N3CCCCC3)C2C)OCO4)cc(OC)c1O (centres undefined),?,i,i,?,?,?
Cc1noc(NS(=O)(=O)c2ccc(N/C=C\C(=O)c3ccc4c(c3)OCO4)cc2)c1C,5.8µM,i,i,i,i,i
Cc1ccc(NC(=O)CN(c2ccccc2)S(=O)(=O)N(C)C)cc1,i,i,i,i,i,15µM
